High-throughput results: PubChem, several laboratories
The list is not random: actives were taken first. Their share in the collection is about 4.5%.
Mtb FBA inh: inhibitors of M. tuberculosis fructose-bisphosphate aldolase; P9WQA3; purified M. tuberculosis FBA, fluorescence read-out; inhibition, % at 1 µM; hit rate 2.3% among 360,000
Target sequence (P9WQA3 whole entry, looked up): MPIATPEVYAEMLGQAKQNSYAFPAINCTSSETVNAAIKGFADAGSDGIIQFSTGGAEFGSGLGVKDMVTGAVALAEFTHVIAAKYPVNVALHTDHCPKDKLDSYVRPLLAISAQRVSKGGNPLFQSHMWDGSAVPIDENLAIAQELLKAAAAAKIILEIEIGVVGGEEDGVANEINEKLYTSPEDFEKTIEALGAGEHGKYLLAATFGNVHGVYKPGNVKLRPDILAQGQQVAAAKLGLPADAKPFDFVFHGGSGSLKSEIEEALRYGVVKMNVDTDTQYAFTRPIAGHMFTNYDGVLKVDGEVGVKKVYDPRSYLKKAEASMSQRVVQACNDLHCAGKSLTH
GDH-TPI counter-1: counter-screen for M. tuberculosis FBA inhibitors: GDH-TPI coupled enzymes | GDH-TPI coupled enzyme counterscreen, NADH absorbance | AID 588335 | inhibition, % at 4.8 µM | hit rate 1.2% among 360,000; in the data active = inhibition above about 30%
PrPC TRFRET: reduces human prion protein on the cell surface; cell surface PrPC, TR-FRET read-out; inhibition, % at 13.8 µM; P04156; hit rate 0.43% among 370,000; in the data active = inhibition above about 24%
PrP UTR inh: suppresses PrP 5' UTR mRNA reporter expression. cell-based PrP 5' UTR mRNA reporter, plate reader. inhibition, % (concentration not given with the values). hit rate 0.35% among 340,000; in the data active = inhibition above about 52%
PfHsp40 yeast: rescue of PfHsp40-mediated yeast toxicity; S. cerevisiae expressing PfHsp40, growth rescue, ATP luminescence; growth rescue, % at 12.5 µM; hit rate 0.68% among 340,000; AID 504582; in the data active = growth rescue above about 28%, passing the limit was not always enough; inconclusive = no clear call, values can overlap the other calls;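 note: yeast W303a lacking pdr1 and pdr3 grown in galactose medium; growth measured after three days at 30 °C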
BJeLR viability: BJeLR cell viability loss. hit rate 0.17% among 300,000. inhibition, % (concentration not given with the values). BJeLR (HRASV12) viability, CellTiter-Glo ATP luminescence, 48 h; in the data active = inhibition above about 50%; inconclusive = no clear call, values can overlap the other calls
Mtb FBA confirm: Mtb FBA inhibition, confirmed. hit rate 78% among 5,600. purified M. tuberculosis FBA, fluorescence read-out. inhibition, % at 1 µM. shares compounds with Mtb FBA inh
GDH-TPI counter-2: inhibits GDH-TPI coupling enzymes, flagging Mtb FBA hits; hit rate 81% among 5,600; GDH-TPI coupled enzyme counterscreen, fluorescence; inhibition, % at 1 µM; shares compounds with Mtb FBA inh; in the data active = inhibition above about 10%
Of the large screens only hits and unclear results are named; the others gave an inactive call (follow-up assays come after a bar, where shown). Cut-off read from the data, not from the text of the source, unless noted: active = inhibition above about 27%; inactive = the rest.

C=CC(=O)NC1CCCCN(CC)C1=O (stereo not given)	none (no result: Mtb FBA inh, GDH-TPI counter-1, PrP UTR inh, PfHsp40 yeast, BJeLR viability)
O=C(Nc1ccc(OCc2ccccc2)cc1)c1cccnc1	none
CCCCNC(=O)C[C@H]1C[C@@]2(C(=O)OC)C(=C[C@H](C3CCCC3)O[C@@H]2C)N(Cc2ccccc2)C1=O	none (no result: Mtb FBA inh, GDH-TPI counter-1, PrP UTR inh, PfHsp40 yeast, BJeLR viability)
O=c1c(-c2ccccc2)coc2c(CN3CCCCC3)c(O)ccc12	Mtb FBA inh 106, GDH-TPI counter-1 36 | Mtb FBA confirm 90 | GDH-TPI counter-2 88
C=CCN(C(=O)COc1ccccc1)c1nnc(-c2ccncc2)s1	Mtb FBA inh 41 | Mtb FBA confirm 95 | GDH-TPI counter-2 70
Cc1cc(C)c2nc(-c3ccccn3)cc(C(=O)Nc3ccc(S(=O)(=O)Nc4onc(C)c4C)cc3)c2c1	none (no result: PrPC TRFRET)
CCCCNC(=O)C[C@@H]1C(=O)N(Cc2ccc(OC)cc2)/C2=C/CCCCC[C@@]21C(=O)OCC	none (no result: Mtb FBA inh, GDH-TPI counter-1, PrP UTR inh, PfHsp40 yeast, BJeLR viability)
CN(Cc1ccccc1)C(=O)OCc1cn(Cc2ccc(F)c(F)c2)nn1	none (no result: Mtb FBA inh, GDH-TPI counter-1, PrP UTR inh, PfHsp40 yeast, BJeLR viability)
Cc1cc(C)cc(C(=O)OCCCN(C)C2CN(Cc3cn(Cc4ccc([N+](=O)[O-])cc4)nn3)S(=O)(=O)C2)c1 (stereo not given)	none (no result: Mtb FBA inh, GDH-TPI counter-1, PrP UTR inh, PfHsp40 yeast, BJeLR viability)
CCOc1ccc2oc(C(=O)OCC(=O)N3C(C)CCCC3C)c(C)c2c1 (stereo not given)	Mtb FBA inh 47.7 (no result: BJeLR viability) | Mtb FBA confirm 91.5 | GDH-TPI counter-2 86.9
COc1ccc(C(C(=O)NC2CCCC2)N(C(=O)c2snc(-c3ccc(F)cc3)c2N)c2ccc(F)cc2)cc1 (stereo not given)	none
CCOC(=O)c1[nH]c2ccc(OCC)cc2c1NC(=O)CN1CCC2(CC1)OCCO2	Mtb FBA inh 69.2 | Mtb FBA confirm active | GDH-TPI counter-2 active
O=C(CN1C(=O)c2cccc3cccc(c23)C1=O)NCCCO	Mtb FBA inh 52 | Mtb FBA confirm inactive | GDH-TPI counter-2 24
NC(=O)c1cccn(Cc2ccc(C(F)(F)F)cc2)c1=O	Mtb FBA inh 52 | Mtb FBA confirm 96 | GDH-TPI counter-2 72
CCN(CC(=O)Nc1ccc2c(c1)OCCO2)S(=O)(=O)c1ccc(C)cc1	none
N#Cc1c(NC(=O)c2ccccc2)sc2c1CCCCC2	none
CC(=O)c1ccc(NC(=O)CSc2nnc(NC(=O)c3ccco3)s2)cc1	none (no result: PrPC TRFRET)
CS(=O)(=O)c1ccc2nc(NC(=O)c3cccc(NS(=O)(=O)c4ccc(F)c(F)c4)c3)sc2c1	Mtb FBA inh 29.0 | Mtb FBA confirm 150.6 | GDH-TPI counter-2 138.8
COc1ccc(-c2nc3ccc(C)cn3c2Cc2cccc(Cl)c2)cc1OC	Mtb FBA inh 33 (no result: GDH-TPI counter-1, PrP UTR inh, PfHsp40 yeast, BJeLR viability) | Mtb FBA confirm 107 | GDH-TPI counter-2 76
O=C(NNC(=O)c1csc(N2CCOCC2)n1)c1ccc(=O)[nH]c1	none (no result: BJeLR viability)
Cc1ccc2nc(N3CCN(C(=O)CCCC(=O)O)CC3)nc(-c3ccccc3)c2c1	Mtb FBA inh 32.0 | Mtb FBA confirm 73.1 | GDH-TPI counter-2 37.9
COC(=O)C1(C)CCc2c(ccc3ccccc23)C1=O (stereo not given)	Mtb FBA inh 35 (no result: GDH-TPI counter-1, PrP UTR inh, PfHsp40 yeast, BJeLR viability) | Mtb FBA confirm 56 | GDH-TPI counter-2 47
Cc1cc(N2CCN(C)CC2)n2cc(-c3ccc(F)cc3)nc2n1	Mtb FBA inh 69 | Mtb FBA confirm 41 | GDH-TPI counter-2 37
Cc1cc(OC(C)C(=O)NCCCn2ccnc2)c2c(C)c(C)c(=O)oc2c1 (stereo not given)	Mtb FBA inh 79 | Mtb FBA confirm 134 | GDH-TPI counter-2 99
CC(C)c1cc(C(C)C)c(S(=O)(=O)N2CCC(C(=O)NCC3COCCO3)CC2)c(C(C)C)c1 (stereo not given)	none (no result: Mtb FBA inh, GDH-TPI counter-1, PrP UTR inh, PfHsp40 yeast, BJeLR viability)
O=C(NC1CCS(=O)(=O)C1)c1ccc(-c2ccc(Br)cc2)o1 (stereo not given)	Mtb FBA inh 41.7 | Mtb FBA confirm inactive | GDH-TPI counter-2 16.8
CC1CC2C(C(O)CC3(C)C2CCC3(O)C(=O)CO)C2(C)C=CC(=O)C=C12 (stereo not given)	none (no result: BJeLR viability)
Cc1cc(C)n2cc(CSc3ncn[nH]3)nc2n1	Mtb FBA inh 94.8 | Mtb FBA confirm inactive | GDH-TPI counter-2 inactive
O=C(N/N=C/c1ccc(O)cc1)c1[nH]c2ccc(Br)cc2c1-c1ccccc1	none
CC(C)CCNC(=O)c1cc(-c2cccs2)nc2ccccc12	Mtb FBA inh 64.7 | Mtb FBA confirm inactive | GDH-TPI counter-2 inactive
O=c1[nH]c2cc3c(cc2cc1CN(CCc1ccccc1)Cc1nnnn1CC1CCCO1)OCO3 (stereo not given)	Mtb FBA inh 30.0 | Mtb FBA confirm inactive | GDH-TPI counter-2 16.6
CCc1ccc(S(=O)(=O)NCc2csc(C)n2)cc1	Mtb FBA inh 34.0 | Mtb FBA confirm inactive | GDH-TPI counter-2 inactive
O=c1[nH]cnc2sc3c(c12)CCN(Cc1ccccc1)C3	Mtb FBA inh 47 | Mtb FBA confirm 122 | GDH-TPI counter-2 94
CCn1c(=O)n(CC(=O)N2CCN(C(C)=O)CC2)c(=O)c2ccccc21	none (no result: Mtb FBA inh, GDH-TPI counter-1, PrP UTR inh, PfHsp40 yeast, BJeLR viability)
c1ccc(CCCc2nc(-c3cccnc3)no2)cc1	Mtb FBA inh 77.0 | Mtb FBA confirm 51.6 | GDH-TPI counter-2 36.8
COc1cc(/C=N/NC(=O)c2ccc(-c3ccccc3)cc2)cc(OC)c1OC	none
O=C(CN1CCc2onc(-c3ccc(-n4cc(C5=CCCCC5)nn4)cc3)c2C1=O)N1CCOCC1	none (no result: Mtb FBA inh, GDH-TPI counter-1, PrP UTR inh, PfHsp40 yeast, BJeLR viability)
COC(=O)C1=C(C)N(Cc2ccc(C(F)(F)F)cc2)C(=NCc2ccc(OC)cc2)NC1c1ccccc1C(F)(F)F (stereo not given)	none (no result: Mtb FBA inh, GDH-TPI counter-1, PrP UTR inh, PfHsp40 yeast, BJeLR viability)
O=C(N/N=C/C=C/c1ccccc1)c1ccccn1	Mtb FBA inh 65, GDH-TPI counter-1 35 | Mtb FBA confirm 180 | GDH-TPI counter-2 174
CC(C)c1nc(N2CCN(C(=O)c3ccco3)CC2)c(C#N)c2c1COC(C)(C)C2	Mtb FBA inh 37.3 | Mtb FBA confirm active | GDH-TPI counter-2 active
Nc1ccccc1C(=O)OCC(=O)N1CCc2ccccc21	Mtb FBA inh 34.5 | Mtb FBA confirm 59.2 | GDH-TPI counter-2 43.5
CC(C)=CCn1c2ccc(NC(=S)NC3CC3)cc2c(=O)n1C	Mtb FBA inh 31 (no result: PrP UTR inh, PfHsp40 yeast, BJeLR viability) | Mtb FBA confirm 88 | GDH-TPI counter-2 74
COc1ccccc1C1=NC(c2ccccc2)CN1c1ccccc1 (stereo not given)	Mtb FBA inh 102 | Mtb FBA confirm 89 | GDH-TPI counter-2 63
Cc1c(-c2ccnc3cc(C(=O)O)nn23)cnn1C	Mtb FBA inh 79.1 | Mtb FBA confirm inactive | GDH-TPI counter-2 16.8
CCN(CC)CCNC(=O)c1cc2c(=O)n(CC)c3ccccc3c2s1	Mtb FBA inh 72 (no result: PfHsp40 yeast) | Mtb FBA confirm 42 | GDH-TPI counter-2 36
CC1CCN(C(c2cc3cc4c(cc3[nH]c2=O)OCO4)c2nnnn2CC2CCCO2)CC1 (stereo not given)	none (no result: PrPC TRFRET)
O=C(Nc1ccccc1C(=O)O)c1ccccc1	none
COCCNc1oc(/C=C/c2ccccc2)nc1C#N	none (no result: Mtb FBA inh)
CCCCc1cc(=O)oc2cc(C)cc(OCC(=O)NCCN3CCOCC3)c12	Mtb FBA inh 51 | Mtb FBA confirm active | GDH-TPI counter-2 170
Nc1c(C(=O)Nc2ccc3c(c2)OCCO3)nnn1Cc1ccc(Cl)cc1	none
Oc1cccc(NC(=S)Nc2ccc(SC(F)F)cc2)c1	none
CCCc1cc(=O)oc2cc(C)cc(OCC(=O)NCCCN3CCOCC3)c12	Mtb FBA inh 73 | Mtb FBA confirm inactive | GDH-TPI counter-2 30
Cc1cccc(CN2CCN(C3CN(Cc4cn(Cc5cccc(Cl)c5)nn4)S(=O)(=O)C3)CC2)c1 (stereo not given)	none (no result: Mtb FBA inh, GDH-TPI counter-1, PrP UTR inh, PfHsp40 yeast, BJeLR viability)
